Assay results: PubChem BioAssay (Tox21)
Inconclusive results are not listed. Some compounds were tested as several samples or in several runs, with calls that do not always agree. Calls of active or inactive are those of the source. Unless noted, the call rests on the fitted dose curve.

Key:
[1] = Nuclear factor erythroid 2-related factor 2/antioxidant responsive element (Nrf2/ARE) small molecule agonists: qHTS cell viability counter screen in human keratinocytes (AID 1919968; active means well fitted cell-killing curve with a large enough effect in the repeat runs; further: nearly all actives have a fitted effect of over 55% in size)
How it was run: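 Seed 1,500 KeratinoSens cells per well, then incubate 5 h at 37 C/5% CO2. Add compounds in DMSO and incubate 23 h. Add CellTiter-Fluor, wait 1 h and read fluorescence.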

[2] = Nuclear factor erythroid 2-related factor 2/antioxidant responsive element (Nrf2/ARE) small molecule agonists: luciferase reporter gene qHTS assay in human keratinocytes (AID 1919969); further: nearly all actives have a fitted effect of over 35% in size; further: potency means the concentration at half of the fitted maximal effect
[3] = target: Gonadotropin-releasing hormone receptor (Homo sapiens) (UniProt P30968); assay: Human gonadotropin-releasing hormone receptor (GnRHR) small molecule agonists, calcium flux assay in GnRHR-HEK293 cells (AID 1920063); further: nearly all actives have a fitted effect of over 35% in size
Sequence of Gonadotropin-releasing hormone receptor (Homo sapiens) (P30968 whole entry, looked up): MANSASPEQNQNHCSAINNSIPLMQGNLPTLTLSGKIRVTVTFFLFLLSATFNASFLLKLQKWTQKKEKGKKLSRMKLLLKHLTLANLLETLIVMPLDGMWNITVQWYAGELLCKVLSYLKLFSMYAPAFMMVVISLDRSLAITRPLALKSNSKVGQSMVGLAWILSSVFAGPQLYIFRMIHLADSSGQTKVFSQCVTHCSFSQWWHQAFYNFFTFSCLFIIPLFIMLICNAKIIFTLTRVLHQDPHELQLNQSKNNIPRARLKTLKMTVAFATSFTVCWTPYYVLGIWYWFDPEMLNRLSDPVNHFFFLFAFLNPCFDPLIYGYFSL
How it was run: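 Cells: HEK293 stably expressing human GnRHR. Steps: overnight (18 h) culture, 1 h calcium dye loading at 37 C, compound addition, kinetic fluorescence read at 480/540 nm. Each compound tested at 15 concentrations in triplicate.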

[4] = p53 small molecule agonists, cell-based qHTS assay with human liver microsomes: qHTS cell viability counter screen (AID 1963579); further: nearly all actives have a fitted effect of over 45% in size
How it was run: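 Seed p53RE-bla cells at 4,000 per well; incubate 5 h at 37 C; add compound, human liver microsomes and NADPH; incubate 16 h at 37 C; add CellTiter-Glo; after 30 min at room temperature, read luminescence.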

[5] = p53 small molecule agonists, cell-based qHTS assay with rat liver microsomes: qHTS cell viability counter screen (AID 1963580); further: nearly all actives have a fitted effect of over 45% in size
How it was run: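 HCT-116 p53RE-bla, 4,000 cells/well, 5 h pre-incubation; cpd + rat liver microsomes 0.5 mg/mL + NADPH 0.5 mg/mL (final); 16 h, 37 C; CellTiter-Glo, 30 min RT; luminescence.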

[6] = p53 small molecule agonists, cell-based qHTS assay: qHTS cell viability counter screen (AID 1963581); further: nearly all actives have a fitted effect of over 45% in size
How it was run: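 Cells: HCT-116 with p53 response element-driven beta-lactamase. Treatment: 16 h, 37 C, compounds in DMSO. Read: CellTiter-Glo luminescence after 30 min RT.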

[7] = target: 5-hydroxytryptamine receptor 2A (Homo sapiens) (UniProt P28223); assay: 5-hydroxytryptamine receptor 2A (HTR2A) small molecule antagonists, cell-based qHTS assay (AID 1963586); further: nearly all actives have a fitted effect of over 45% in size
Sequence of 5-hydroxytryptamine receptor 2A (Homo sapiens) (P28223 whole entry, looked up): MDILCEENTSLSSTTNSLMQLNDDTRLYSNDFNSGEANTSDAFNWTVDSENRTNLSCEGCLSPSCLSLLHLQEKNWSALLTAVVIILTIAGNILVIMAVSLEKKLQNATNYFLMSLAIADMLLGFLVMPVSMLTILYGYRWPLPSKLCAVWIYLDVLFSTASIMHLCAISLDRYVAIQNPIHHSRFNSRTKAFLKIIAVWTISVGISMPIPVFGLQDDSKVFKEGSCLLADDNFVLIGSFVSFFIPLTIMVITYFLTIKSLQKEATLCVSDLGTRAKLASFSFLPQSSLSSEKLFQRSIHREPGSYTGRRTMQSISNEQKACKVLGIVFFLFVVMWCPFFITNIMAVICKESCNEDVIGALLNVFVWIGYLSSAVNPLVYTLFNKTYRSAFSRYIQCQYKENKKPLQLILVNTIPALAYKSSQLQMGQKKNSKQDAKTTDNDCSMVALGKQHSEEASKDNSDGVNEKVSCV
How it was run: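 Antagonist-mode intracellular calcium assay: DOI (4 nM) added after 5 min compound pre-incubation at room temperature to dye-loaded HTR2A-CHO cells. Fluorescence followed for 3 min, sampled every second.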

[8] = target: 5-hydroxytryptamine receptor 2A (Homo sapiens) (UniProt P28223); assay: 5-hydroxytryptamine receptor 2A (HTR2A) small molecule agonists, cell-based qHTS assay (AID 1963587); further: nearly all actives have a fitted effect of over 30% in size
How it was run: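 Kinetic calcium-flux fluorescence (2 min, 1 sec intervals) after compound addition in agonist mode. HTR2A-CHO cells were cultured 18 h, then dye-loaded 1 h at 37 C.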

[9] = target: Muscarinic acetylcholine receptor M1 (Homo sapiens) (UniProt P11229); assay: Cholinergic receptor muscarinic 1 (CHRM1) small molecule antagonists, cell-based qHTS assay (AID 1963588); further: nearly all actives have a fitted effect of over 40% in size
Sequence of Muscarinic acetylcholine receptor M1 (Homo sapiens) (P11229 whole entry, looked up): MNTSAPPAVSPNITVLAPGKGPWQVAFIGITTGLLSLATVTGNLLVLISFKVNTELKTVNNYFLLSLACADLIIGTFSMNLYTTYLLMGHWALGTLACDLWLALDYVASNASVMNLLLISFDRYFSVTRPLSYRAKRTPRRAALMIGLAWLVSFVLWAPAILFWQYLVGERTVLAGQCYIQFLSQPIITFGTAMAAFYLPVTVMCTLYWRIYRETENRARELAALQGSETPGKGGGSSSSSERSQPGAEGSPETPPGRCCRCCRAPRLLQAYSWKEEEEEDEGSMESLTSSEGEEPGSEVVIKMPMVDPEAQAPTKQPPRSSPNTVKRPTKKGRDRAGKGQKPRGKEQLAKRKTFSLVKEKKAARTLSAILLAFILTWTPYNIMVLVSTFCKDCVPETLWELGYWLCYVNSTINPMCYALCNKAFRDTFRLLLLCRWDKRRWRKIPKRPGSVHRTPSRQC
How it was run: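 CHRM1-CHO calcium-flux assay, antagonist mode. Cells were seeded 18 h, dye-loaded 1 h at 37 C and given compound for 5 min at RT, then acetylcholine was added at 50nM. FDSS fluorescence was read 3 min; 15 concentrations, three runs.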

[10] = target: Muscarinic acetylcholine receptor M1 (Homo sapiens) (UniProt P11229); assay: Cholinergic receptor muscarinic 1 (CHRM1) small molecule agonists, cell-based qHTS assay (AID 1963589); further: nearly all actives have a fitted effect of over 35% in size
How it was run: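 Agonist-mode qHTS in CHO cells stably carrying human muscarinic M1. Intracellular calcium is tracked by fluorescence every second after compound transfer; each compound runs at 15 concentrations in three independent runs.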

[11] = cAMP Responsive Elements (CRE) small molecule agonists, cell-based qHTS assay (AID 1963590)
How it was run: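 Agonist mode qHTS in CRE-bla HEK 293T cells: compounds dosed from DMSO for 3 h at 37 C/5% CO2, followed by LiveBLAzer B/G FRET substrate for 2 h at room temperature.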

[12] = cAMP Responsive Elements (CRE) small molecule antagonists, cell-based qHTS assay (AID 1963591; active means well fitted inhibition curve with a large enough effect in the signal ratio in the repeat runs, not every such curve was filed as active; the % refers to the signal ratio)
How it was run: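 Antagonist mode: test compounds are co-incubated with the adenylyl cyclase activator NKH477 (0.25 uM final) on CRE-bla HEK293T cells for 3 h at 37 °C, followed by LiveBLAzer substrate loading.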

[13] = target: Beta-2 adrenergic receptor (Homo sapiens) (UniProt P07550); assay: Adrenergic beta2 receptor (ADRB2) small molecule antagonists, cell-based qHTS assay (AID 1963592); further: series mostly up to about 92 µM; nearly all actives have a fitted effect of over 50% in size
Sequence of Beta-2 adrenergic receptor (Homo sapiens) (P07550 whole entry, looked up): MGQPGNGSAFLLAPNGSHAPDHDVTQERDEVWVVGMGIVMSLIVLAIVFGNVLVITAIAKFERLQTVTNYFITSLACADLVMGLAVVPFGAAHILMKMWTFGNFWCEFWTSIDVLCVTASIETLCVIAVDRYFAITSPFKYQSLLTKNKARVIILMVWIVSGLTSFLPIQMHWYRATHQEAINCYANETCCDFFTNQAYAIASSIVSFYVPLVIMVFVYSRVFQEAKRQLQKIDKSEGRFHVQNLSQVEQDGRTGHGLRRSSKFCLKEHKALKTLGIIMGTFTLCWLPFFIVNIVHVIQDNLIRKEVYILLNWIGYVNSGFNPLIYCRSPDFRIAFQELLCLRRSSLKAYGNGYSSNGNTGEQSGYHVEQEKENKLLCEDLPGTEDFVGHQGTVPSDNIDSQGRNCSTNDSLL
How it was run: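 Cells (CHO, stable ADRB2 overexpression) incubated 18-20hr at 37C; compounds added from DMSO; agonist mix (1nM isoproterenol, 100uM IBMX, 25uM Ro-20-1724) added; 0.5hr RT; d2-cAMP and anti-cAMP-cryptate added; 1hr RT; 665/615 nm read.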

[14] = target: Beta-2 adrenergic receptor (Homo sapiens) (UniProt P07550); assay: Adrenergic beta2 receptor (ADRB2) small molecule agonists, cell-based qHTS assay (AID 1963593);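 further: CHO cells stably overexpressing human ADRB2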
How it was run: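 CHO cells stably over-expressing ADRB2 were plated overnight at 37C, then dosed with compounds plus a stimulation mix containing 100uM IBMX and 25uM Ro-20-1724 for 0.5hr at room temperature. cAMP was measured by HTRF competition, 1hr.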

[15] = target: D(2) dopamine receptor (Homo sapiens) (UniProt P14416); assay: Dopamine D2 receptor (DRD2) small molecule agonists, cell-based qHTS assay (AID 1963594); further: nearly all actives have a fitted effect of over 35% in size
Sequence of D(2) dopamine receptor (Homo sapiens) (P14416 whole entry, looked up): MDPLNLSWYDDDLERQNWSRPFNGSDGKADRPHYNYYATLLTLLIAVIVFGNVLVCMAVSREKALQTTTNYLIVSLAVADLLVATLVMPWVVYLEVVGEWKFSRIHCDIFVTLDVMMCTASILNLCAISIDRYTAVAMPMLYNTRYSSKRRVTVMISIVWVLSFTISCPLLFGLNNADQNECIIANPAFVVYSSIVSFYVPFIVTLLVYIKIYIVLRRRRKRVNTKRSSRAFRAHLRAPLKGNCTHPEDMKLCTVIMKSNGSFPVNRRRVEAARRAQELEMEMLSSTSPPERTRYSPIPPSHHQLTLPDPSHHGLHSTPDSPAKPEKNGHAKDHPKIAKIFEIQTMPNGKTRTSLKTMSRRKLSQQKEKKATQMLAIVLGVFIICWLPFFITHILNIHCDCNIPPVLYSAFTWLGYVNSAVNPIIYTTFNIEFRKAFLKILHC
How it was run: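 cAMP accumulation in DRD2-HEK293 cells measured by HTRF after 1 h detection; compounds added 10 min before NKH477 (200nM […]) forskolin-analogue stimulation, 30 min at room temperature, with Ro20-1724 present at 0.1 mM final.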

[16] = target: D(2) dopamine receptor (Homo sapiens) (UniProt P14416); assay: Dopamine D2 receptor (DRD2) small molecule antagonists, cell-based qHTS assay (AID 1963595; active means well fitted inhibition curve with a large enough effect in the signal ratio in the repeat runs, with a control signal flat; the % refers to the signal ratio)
How it was run: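 DRD2-HEK293; 0.1 mM Ro20-1724; cpd 10 min RT; NKH477 200 nM + quinpirole 12 nM, 30 min RT; HTRF cAMP (cAMP-d2/anti-cAMP cryptate), 665/620 nm ratio after 1 h.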

[17] = G protein-coupled receptor (GPCR) small molecule agonists, calcium flux assay: HEK293 wild type cell line counter screen (AID 1920065)
How it was run: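 Counter-screen of the Tox21 10K library for non-specific calcium release: dye-loaded cells received compounds in DMSO and were monitored by kinetic fluorescence (480/540 nm, 3 min). Fifteen concentrations, run in triplicate.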

[18] = p53 small molecule agonists, cell-based qHTS assay with human liver microsomes (AID 1963577)
How it was run: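 Cells carrying a p53-responsive bla reporter were rested 5 h (37 C, 5% CO2) before compound transfer. Human liver microsomes plus NADPH, 0.5 mg/mL final apiece, supplied metabolism during the 16 h 37 C exposure.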

[19] = p53 small molecule agonists, cell-based qHTS assay with rat liver microsomes (AID 1963578)
How it was run: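 Fluorescence from a beta-lactamase reporter under a p53 response element was measured after cells had been incubated 16 h at 37 C with test compound and rat liver microsomes plus NADPH (0.5 mg/mL final each).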

[20] = p53 small molecule agonists, cell-based qHTS assay (AID 1963582; active means well fitted activation curve with a large enough effect in the signal ratio in the repeat runs, not every such curve was filed as active; the % refers to the signal ratio)
How it was run: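 Quantitative HTS in p53RE-bla cells: after a 5 h settling period, compounds delivered in DMSO were left on cells for 16 h at 37 C, and reporter induction was measured as fluorescence following 2 h substrate loading.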

Measured: Potency

CO[Si](CCCNCCN)(OC)OC
not listed: [17] | [18] | [19] | [20]
inactive: all other assays above

CC(=O)OCc1ccco1
not listed: [14] | [17] | [18] | [19] | [20]
inactive: all other assays above

CCOC(=O)C(C)Oc1ccc(Oc2cnc3cc(Cl)ccc3n2)cc1 (configuration not stated)
inactive: [1] | [2] | [3] | [4] | [5] | [6] | [7] | [8] | [10] | [13] | [15]

CCc1ccccc1O
60.8 µM (active) and inactive: [2]
not listed: [16] | [17] | [18] | [19] | [20]
inactive: all other assays above

O=C1CC(c2ccc(Cl)cc2)CC(=O)N1
inactive: all assays above

NS(=O)(=O)c1ccc(NC(=O)CCC(=O)O)cc1
not listed: [13] | [17] | [18]
inactive: all other assays above

CCCCCCCCCCCCOCC1CO1 (configuration not stated)
active: [2] 46.3 µM
not listed: [12] | [14] | [17] | [18] | [19] | [20]
inactive: all other assays above

Cc1cccc2c1ccc1ccccc12
not listed: [14]
inactive: all other assays above

Cc1ccc2oc(=O)ccc2c1
not listed: [7] | [14] | [17] | [18] | [19] | [20]
inactive: all other assays above

Nc1nc(N)nc(-c2ccccc2)n1
not listed: [6] | [11] | [14] | [17] | [18] | [19] | [20]
inactive: all other assays above

O=C1CCCCC1
not listed: [17] | [18] | [19] | [20]
inactive: all other assays above

OCC(CO)(CO)CO
not listed: [5] | [14] | [17] | [18] | [19] | [20]
inactive: all other assays above

c1ccc2c(c1)Oc1ccccc1S2
inactive: all assays above

CCn1c2ccccc2c2ccccc21
not listed: [14]
inactive: all other assays above

CCCCCCC1(C)CCC(=O)O1 (configuration not stated)
inactive: all assays above

O=C(/C=C/c1ccccc1)OCc1ccccc1
not listed: [7] | [11] | [14] | [16] | [17] | [18]
inactive: all other assays above

CCCCOCCOCCOC(=O)CCCCC(=O)OCCOCCOCCCC
not listed: [14] | [17] | [18] | [19] | [20]
inactive: all other assays above
